Source: PubChem BioAssay AID651551 (Sanford-Burnham Center for Chemical Genomics, 2012)

assay: GAPDH versus PEG-3 reporter suppression – cell-based, luminescence, counter-screen for PEG-3 promoter inhibitor project, SAR follow-up (AID 651551); details: HeLa PEG-Prom / GAPDH luciferase reporter, 6 or 24 h, run 2, 24 h; at 99 µM (top of the series)

**Q.** Which inhibition % (higher = more inhibition) does the source give for `O=C(Nc1nc(-c2ccccc2)cs1)c1nn(-c2ccccc2)c(=O)c2ccccc12` here?
**A.** Its inhibition % (higher = more inhibition) is 43.1%.

**Q.** For `CCCn1nc(C(=O)Nc2nc(-c3ccncc3)cs2)c2ccccc2c1=O`, which inhibition % (higher = more inhibition) is on record?
**A.** The inhibition % (higher = more inhibition) was 72%.

**Q.** With `COc1ccc(-n2nc(C(=O)NCC(=O)Nc3ccc(OC)c(OC)c3)c3ccccc3c2=O)cc1` as the compound, how does the inhibition % (higher = more inhibition) read?
**A.** The inhibition % (higher = more inhibition) was 86.5%.

**Q.** With `Cc1cc(NC(=O)c2ccccc2)n(-c2nc3ccccc3[nH]2)n1` as the compound, how does the inhibition % (higher = more inhibition) read?
**A.** Its inhibition % (higher = more inhibition) is -1.45%.

**Q.** With `COc1ccc(Cl)cc1Nc1nc(-c2sc(NC(=O)c3ccccc3)nc2C)cs1` as the compound, how does the inhibition % (higher = more inhibition) read?
**A.** The inhibition % (higher = more inhibition) was 75.6%.

**Q.** For `O=C(Nc1nccs1)c1nn(-c2ccccc2)c(=O)c2ccccc12`, which inhibition % (higher = more inhibition) is on record?
**A.** Its inhibition % (higher = more inhibition) is 56.2%.

**Q.** Which inhibition % (higher = more inhibition) does the source give for `CCCn1nc(C(=O)Nc2nc3ccccc3s2)c2ccccc2c1=O` here?
**A.** The inhibition % (higher = more inhibition) was 44.3%.

**Q.** With `O=C(Nc1nc2ccccc2s1)c1nn(-c2ccccc2)c(=O)c2ccccc12` as the compound, how does the inhibition % (higher = more inhibition) read?
**A.** Its inhibition % (higher = more inhibition) is 60.8%.

**Q.** With `Cc1cc(NC(=O)c2ccccc2)n(-c2nc3ccccc3n2C)n1` as the compound, how does the inhibition % (higher = more inhibition) read?
**A.** Its inhibition % (higher = more inhibition) is 4.57%.

**Q.** With `COc1ccc(-n2nc(C(=O)NCC(=O)Nc3cc(OC)c(OC)c(OC)c3)c3ccccc3c2=O)cc1OC` as the compound, how does the inhibition % (higher = more inhibition) read?
**A.** Its inhibition % (higher = more inhibition) is 71.7%.

**Q.** Which inhibition % (higher = more inhibition) does the source give for `Cc1cc(NC(=O)c2ccccc2C)n(-c2nc3ccccc3[nH]2)n1` here?
**A.** Its inhibition % (higher = more inhibition) is 76.4%.

**Q.** For `COc1ccccc1Nc1nc(-c2sc(NC(=O)c3ccco3)nc2C)cs1`, which inhibition % (higher = more inhibition) is on record?
**A.** Its inhibition % (higher = more inhibition) is 76.4%.

**Q.** Which inhibition % (higher = more inhibition) does the source give for `Cc1nc(NC(=O)c2ccccc2)sc1-c1csc(Nc2ccccc2)n1` here?
**A.** The inhibition % (higher = more inhibition) was 87.7%.

**Q.** Which inhibition % (higher = more inhibition) does the source give for `Cc1cc(NC(=O)c2cccc(C)c2C)n(-c2nc3ccccc3[nH]2)n1` here?
**A.** Its inhibition % (higher = more inhibition) is 54.6%.

**Q.** Which inhibition % (higher = more inhibition) does the source give for `COc1ccc(-n2nc(C(=O)NCC(=O)Nc3cccc(OC)c3)c3ccccc3c2=O)cc1` here?
**A.** The inhibition % (higher = more inhibition) was 27.5%.

**Q.** For `Cc1cc(NC(=O)c2ccccc2C(F)(F)F)n(-c2nc3ccccc3[nH]2)n1`, which inhibition % (higher = more inhibition) is on record?
**A.** Its inhibition % (higher = more inhibition) is 95.1%.

**Q.** With `Cc1nc(NC(=O)c2ccccc2)sc1-c1csc(Nc2ccccc2Cl)n1` as the compound, how does the inhibition % (higher = more inhibition) read?
**A.** Its inhibition % (higher = more inhibition) is 60.8%.

**Q.** Which inhibition % (higher = more inhibition) does the source give for `Cc1ccc(Cl)cc1Nc1nc(-c2sc(NC(=O)c3ccco3)nc2C)cs1` here?
**A.** Its inhibition % (higher = more inhibition) is 85.8%.

**Q.** For `CCCn1nc(C(=O)Nc2nc(-c3ccccn3)cs2)c2ccccc2c1=O`, which inhibition % (higher = more inhibition) is on record?
**A.** Its inhibition % (higher = more inhibition) is 71.7%.

**Q.** For `CCn1cc(C(=O)NCc2ccco2)c(=O)c2cc(S(=O)(=O)N3CCCC3)ccc21`, which inhibition % (higher = more inhibition) is on record?
**A.** Its inhibition % (higher = more inhibition) is 48.4%.

**Q.** For `Cc1nc(NC(=O)c2ccccc2)sc1-c1csc(Nc2cccc(Cl)c2C)n1`, which inhibition % (higher = more inhibition) is on record?
**A.** The inhibition % (higher = more inhibition) was 46.8%.

**Q.** For `COCCCNC(=O)c1ccc(Cn2c(=O)c3ccccc3n(Cc3ccccc3C#N)c2=O)cc1`, which inhibition % (higher = more inhibition) is on record?
**A.** Its inhibition % (higher = more inhibition) is 78%.

**Q.** Which inhibition % (higher = more inhibition) does the source give for `CCn1nc(C(=O)Nc2nc(-c3ccccn3)cs2)c2ccccc2c1=O` here?
**A.** Its inhibition % (higher = more inhibition) is 53.9%.
